PubChem BioAssay (NCATS)
Results filed as inconclusive are left out. Activity calls are given as the source filed them. The call rests on the fitted dose curve; in most records, active means well fitted inhibition curve with a large enough effect; inconclusive means small, poorly fitted or top-dose-only effect; inactive means flat fitted curve, though single readings scatter.
Potency means the concentration at half of the fitted maximal effect.

Each compound was assayed on CP203 (assay: qHTS profiling for inhibitors of Plasmodium falciparum proliferation (AID 504749; further: nearly all actives have a fitted effect of over 60% in size;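 on activity, negative = inhibition: 0% = DMSO vehicle and full inhibition = artemisinin control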)). Conditions: P. falciparum in erythrocytes, SYBR Green DNA, 72 h; series mostly up to 28.7 µM; activity, negative = inhibition: at the top concentration.
Text: NIH National Institute of Allergy and Infectious Diseases [NIAID] NIH Chemical Genomics Center [NCGC] MLPCN Grant: None Assay Provider: Xinzhuan Su, NIAID NCGC Assay Overview: Plasmodium falciparum is a virulent malarial parasite that kills 1-2 million people worldwide each year. Transmitted by mosquitoes, the sporozoite form of the parasite enters the blood stream to infect hepatocytes, where they become merozoites that infect red blood cells (erythrocytes). Within erythrocytes, merozoites begin a […] cycle of growth and division, after which the parasite is released to infect new red blood cells. Gametocytes, which form within erythrocytes as well, circulate in the bloodstream and are ingested by the mosquito, thereby completing the life cycle. To profile malarial isolates for differential chemical responses and to identify inhibitors of malarial growth, an assay that measures P. falciparum growth and replication within erythrocytes was employed. This assay uses a DNA binding fluorescent dye (SYBR Green) to detect parasite DNA following cell lysis. Because mature erythrocytes lack DNA, only Plasmodium-derived DNA is detected.
NCGC Assay Protocol Summary: The SYBR Green viability assay was adapted from a method described previously (Plouffe et al., 2008). For screening 3 ul culture medium was dispensed into 1536 well black clear bottom plates (Aurora Biotechnologies) using a Multidrop Combi (Thermo Fisher Scientific Inc.), 23 nL compounds in DMSO were added by a pin tool (Kalypsys), and 5 ul of erythrocytes infected with P. falciparum (0.3% parasitemia, 2.5% hematocrit final concentration) were added. The plates were incubated at 37 C in a humidified incubator in 5% CO2 for 72 h, and 2 ul lysis buffer (20 mM Tris HCl, 10 mM EDTA, 0.16% saponin, 1.6% triton X, 10X SYBR Green I supplied as 10,000X […] by Invitrogen) was added to each well. The plates were mixed for 25 sec with gentle shaking and incubated overnight at room temperature in the dark. The following morning, fluorescence intensity at 485(14) nm excitation and 535(25) nm emission wavelengths was measured on an EnVision (Perkin Elmer) plate reader. Plate reads were normalized relative to the control inhibitor (0.29 uM artemisinin) and vehicle (DMSO) wells present on each plate and then corrected by an algorithm using vehicle-only control plates at the beginning and end of the compound plate stack.
`FC(F)(F)c1cccc(C2=CCN(CCc3ccc4ccccc4c3)CC2)c1` was tested, and the “activity, negative = inhibition” value was 1.73% (inactive).
With `CC(=O)[C@H]1CC[C@H]2[C@@H]3CC[C@H]4C[C@](C)(O)CC[C@]4(C)[C@H]3CC[C@]12C` the “activity, negative = inhibition” value was -10.1% (inactive).
With `Oc1cc(Cl)ccc1Oc1ccc(Cl)cc1Cl` the Potency was 15.1 µM (active).
With `Oc1ccc(Cl)cc1Cc1ccccc1` the Potency was 16.9 µM (active).
`CCN(CC)CCOC(=O)C(O)(c1ccccc1)c1ccccc1` was tested, and the “activity, negative = inhibition” value was 13% (inactive).
In the case of `OCCOc1ccccc1`, the “activity, negative = inhibition” value is reported as -19.4% (inactive).
`Fc1ccc(C(OCCN2CCN(CCCc3ccccc3)CC2)c2ccc(F)cc2)cc1` was tested, and the Potency was 12 µM (active).
`COc1ccc(C(=O)c2c(C)n(CCN3CCOCC3)c3ccccc23)cc1` was tested, and the “activity, negative = inhibition” value was -0.734% (inactive).
`Oc1ccccc1-c1ccccc1` was tested, and the “activity, negative = inhibition” value was 2.09% (inactive).
In the case of `CC[N+](CC)(CC)CC`, the “activity, negative = inhibition” value is reported as 9.8% (inactive).
For `NN=C(N)N`, the “activity, negative = inhibition” value was -12.5% (inactive).
For `C=C(C)[C@H]1Cc2c(ccc3c2O[C@@H]2COc4cc(OC)c(OC)cc4[C@@H]2C3=O)O1`, the “activity, negative = inhibition” value was -1.2% (inactive).
`NCC(O)c1ccc(O)cc1` (stereo not given) was tested, and the “activity, negative = inhibition” value was -3.26% (inactive).
`CCCC1CCCCN1` (stereo not given) was tested, and the “activity, negative = inhibition” value was -2.48% (inactive).
For `NCC(CC(=O)O)c1ccc(Cl)cc1` (stereo not given), the “activity, negative = inhibition” value was -7.73% (inactive).
`CC(C)=CC1C(C(=O)OCc2cccc(Oc3ccccc3)c2)C1(C)C` (stereo not given) was tested, and the “activity, negative = inhibition” value was 1.19% (inactive).
`CN(C)CCc1ccc(O)cc1` was tested, and the “activity, negative = inhibition” value was 2.54% (inactive).
With `c1ccc2c(c1)OCC(C1=NCCN1)O2` (stereo not given) the “activity, negative = inhibition” value was -4.93% (inactive).
For `COc1ccccc1N1CCNCC1`, the “activity, negative = inhibition” value was 0.769% (inactive).
`CCC(C(N)=O)N1CCCC1=O` (stereo not given) was tested, and the “activity, negative = inhibition” value was -0.0728% (inactive).
`CC(C)CC(N(C)C)C1(c2ccc(Cl)cc2)CCC1` (stereo not given) was tested, and the “activity, negative = inhibition” value was 0.661% (inactive).
In the case of `NCCc1cc(O)c(O)cc1O`, the “activity, negative = inhibition” value is reported as -0.106% (inactive).
`CC1NCCOC1c1ccccc1` (stereo not given) was tested, and the “activity, negative = inhibition” value was -15.5% (inactive).
`CCOC(=O)C1(c2ccccc2)CCN(CCC(C#N)(c2ccccc2)c2ccccc2)CC1` was tested, and the Potency was 4.78 µM (active).
In the case of `CCN(C(C)=O)c1cccc(-c2ccnc3c(C#N)cnn23)c1`, the “activity, negative = inhibition” value is reported as 0.971% (inactive).
For `CCC(COC(=O)c1cc(OC)c(OC)c(OC)c1)(c1ccccc1)N(C)C` (stereo not given), the “activity, negative = inhibition” value was -20.3% (inactive).
`C=C1CC[C@@]2(O)[C@H]3Cc4ccc(O)c5c4[C@@]2(CCN3CC2CC2)[C@H]1O5` was tested, and the “activity, negative = inhibition” value was -17.4% (inactive).
For `CC(C)(C)CC(C)(C)c1ccc(O)cc1`, the “activity, negative = inhibition” value was -8.18% (inactive).
With `CN1C(=S)CN=C(c2ccccc2)c2cc(Cl)ccc21` the “activity, negative = inhibition” value was -6.74% (inactive).
In the case of `C[C@]12C/C(=C/O)C(=O)C[C@@H]1CC[C@@H]1[C@@H]2CC[C@@]2(C)[C@H]1CC[C@]2(C)O`, the “activity, negative = inhibition” value is reported as -12.1% (inactive).
With `Nc1ccncc1` the “activity, negative = inhibition” value was 0.866% (inactive).
In the case of `CC(=O)Nc1cc([As](=O)(O)O)ccc1O`, the “activity, negative = inhibition” value is reported as 3.58% (inactive).
`NP(N)(=O)NC(=O)c1ccc(F)cc1` was tested, and the “activity, negative = inhibition” value was 11.9% (inactive).
For `CN1CCN(C(=O)O[C@H]2c3nccnc3C(=O)N2c2ccc(Cl)cn2)CC1`, the “activity, negative = inhibition” value was 1.44% (inactive).
For `O=C1NCN(c2ccccc2)C12CCN(CC1COc3ccccc3O1)CC2` (stereo not given), the “activity, negative = inhibition” value was -5.9% (inactive).
`Cn1c(CCCC(=O)O)nc2cc(N(CCCl)CCCl)ccc21` was tested, and the “activity, negative = inhibition” value was -5.03% (inactive).
For `CC1OC(C)OC(C)O1` (stereo not given), the Potency was “inactive”.
With `CCCN1CCC[C@@H]2Cc3[nH]ncc3C[C@H]21` the “activity, negative = inhibition” value was -1.49% (inactive).
In the case of `C#CCOC(C(=O)OCCN(C)C)(c1ccccc1)c1ccccc1`, the “activity, negative = inhibition” value is reported as 8.06% (inactive).
With `CC[C@@H](CO)NC(=O)[C@@H]1C=C2c3cccc4[nH]cc(c34)C[C@H]2N(C)C1` the “activity, negative = inhibition” value was 6.86% (inactive).
